Reference: PubChem BioAssay (NCATS)
Results filed as inconclusive are left out. Calls of active or inactive are those of the source. Calls come from the whole dose curve; as a rule, active = well fitted curve in the direction sought with a large enough effect; inconclusive = small, poorly fitted or top-dose-only effect, or another doubt; inactive = no such curve, though single readings can be large; an effect the other way counts as inactive or inconclusive.

Assays:
[1] = Quantitative High-Throughput drug screen in 47 multiple myeloma cell lines against the NCATS MIPE library collection: KMM1_JCRB cell viability assay (AID 1918960); note: nearly all actives have a fitted effect of over 30% in size; note: potency is the fitted concentration of half-maximal effect
Method in brief: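 Luminescence from CellTiter-Glo, taken after 5 min at room temperature, reports cellular ATP as viability. Cells (500 per well) had been treated 48 h at 37 °C with MIPE 4.0 compounds, scaled between DMSO and medium-only controls.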

[2] = Quantitative High-Throughput drug screen in 47 multiple myeloma cell lines against the NCATS MIPE library collection: JIM3_ECACC cell viability assay (AID 1918963; note: nearly all actives have a fitted effect of over 35% in size; note: potency is the fitted concentration of half-maximal effect)
Method in brief: (§1)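 Primary qHTS used for cherry-picking: cells at 500/well, library compounds for 48 h (37C, 5% CO2), luminescent ATP assay.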

[3] = Quantitative High-Throughput drug screen in 47 multiple myeloma cell lines against the NCATS MIPE library collection: JIM1_ECACC cell viability assay (AID 1918964; note: potency is the fitted concentration of half-maximal effect)
Method in brief: (§2)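 Relative luminescence from CellTiter-Glo served as the viability signal, referenced to DMSO-treated (100%) and cell-free medium (0%) controls. Treatment lasted 48 hours at 37C with 500 cells per well.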

[4] = Quantitative High-Throughput drug screen in 47 multiple myeloma cell lines against the NCATS MIPE library collection: JJN3_DSMZ cell viability assay (AID 1918966; note: nearly all actives have a fitted effect of over 50% in size; note: potency is the fitted concentration of half-maximal effect)
Method in brief: as §2

[5] = Quantitative High-Throughput drug screen in 47 multiple myeloma cell lines against the NCATS MIPE library collection: H1112_PLB cell viability assay (AID 1918967; note: nearly all actives have a fitted effect of over 30% in size; note: potency is the fitted concentration of half-maximal effect)
Method in brief: as §2

[6] = Quantitative High-Throughput drug screen in 47 multiple myeloma cell lines against the NCATS MIPE library collection: Karpas25_ECACC cell viability assay (AID 1918968; note: nearly all actives have a fitted effect of over 35% in size; note: potency is the fitted concentration of half-maximal effect)
Method in brief: as §2

[7] = Quantitative High-Throughput drug screen in 47 multiple myeloma cell lines against the NCATS MIPE library collection: KMS12BM_JCRB cell viability assay (AID 1918971); note: nearly all actives have a fitted effect of over 35% in size; note: potency is the fitted concentration of half-maximal effect
Method in brief: (§3)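 Luminescent ATP measurement with CellTiter-Glo gives viability, scaled between DMSO-only wells (100%) and media-only wells (0%). Cells, 500 per well, faced library compounds for 48 hours at 37C.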

[8] = Quantitative High-Throughput drug screen in 47 multiple myeloma cell lines against the NCATS MIPE library collection: KMS12PE_JCRB cell viability assay (AID 1918972); note: nearly all actives have a fitted effect of over 30% in size; note: potency is the fitted concentration of half-maximal effect; for viability: series mostly up to about 46 µM
Method in brief: (§4)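 We plated 500 myeloma cells per well, pinned in MIPE 4.0 compounds, and incubated for 48 hours at 37C. ATP was then quantified with CellTiter-Glo, with DMSO and media-only wells defining 100% and 0%.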

[9] = Quantitative High-Throughput drug screen in 47 multiple myeloma cell lines against the NCATS MIPE library collection: MMM1_PLB cell viability assay (AID 1918976); note: potency is the fitted concentration of half-maximal effect; nearly all actives have a fitted effect of over 35% in size
Method in brief: (§5)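 Plated at 500 cells per well, myeloma lines received MIPE 4.0 compounds by pin tool. Following 48 h culture at 37 °C, CellTiter-Glo luminescence gave viability relative to DMSO and media-only controls.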

[10] = Quantitative High-Throughput drug screen in 47 multiple myeloma cell lines against the NCATS MIPE library collection: INA6_PLB cell viability assay (AID 1918965; note: nearly all actives have a fitted effect of over 55% in size; note: potency is the fitted concentration of half-maximal effect)
Method in brief: as §4

[11] = Quantitative High-Throughput drug screen in 47 multiple myeloma cell lines against the NCATS MIPE library collection: KMS20_JCRB cell viability assay (AID 1918973); note: nearly all actives have a fitted effect of over 45% in size; note: potency is the fitted concentration of half-maximal effect
Method in brief: as §2

[12] = Quantitative High-Throughput drug screen in 47 multiple myeloma cell lines against the NCATS MIPE library collection: OCIMY1_PLB cell viability assay (AID 1918979); note: nearly all actives have a fitted effect of over 35% in size; note: potency is the fitted concentration of half-maximal effect; for viability: series mostly up to about 46 µM
Method in brief: as §5

[13] = Quantitative High-Throughput drug screen in 47 multiple myeloma cell lines against the NCATS MIPE library collection: MM1S_ATCC cell viability assay (AID 1918980); note: nearly all actives have a fitted effect of over 45% in size; note: potency is the fitted concentration of half-maximal effect
Method in brief: as §5

[14] = Quantitative High-Throughput drug screen in 47 multiple myeloma cell lines against the NCATS MIPE library collection: MM1R_ATCC cell viability assay (AID 1918981); note: nearly all actives have a fitted effect of over 35% in size; note: potency is the fitted concentration of half-maximal effect
Method in brief: as §5

[15] = Quantitative High-Throughput drug screen in 47 multiple myeloma cell lines against the NCATS MIPE library collection: KHM11_PLB cell viability assay (AID 1918962); note: nearly all actives have a fitted effect of over 35% in size; note: potency is the fitted concentration of half-maximal effect
Method in brief: as §1

[16] = Quantitative High-Throughput drug screen in 47 multiple myeloma cell lines against the NCATS MIPE library collection: KMS26_JCRB cell viability assay (AID 1918975); note: nearly all actives have a fitted effect of over 45% in size; note: potency is the fitted concentration of half-maximal effect
Method in brief: as §3

[17] = Quantitative High-Throughput drug screen in 47 multiple myeloma cell lines against the NCATS MIPE library collection: NCIH929_DSMZ cell viability assay (AID 1918978); note: nearly all actives have a fitted effect of over 35% in size
Method in brief: as §5

[18] = Quantitative High-Throughput drug screen in 47 multiple myeloma cell lines against the NCATS MIPE library collection: KMS27_JCRB cell viability assay (AID 1918970); note: nearly all actives have a fitted effect of over 30% in size; note: potency is the fitted concentration of half-maximal effect
Method in brief: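 CellTiter-Glo luminescence after 48 h drug exposure at 37 °C; 500 cells/well, 1536-well format, pin-tool compound addition; DMSO = 100%, media-only = 0% viability.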

[19] = Quantitative High-Throughput drug screen in 47 multiple myeloma cell lines against the NCATS MIPE library collection: MOLP8_DSMZ cell viability assay (AID 1918977); note: nearly all actives have a fitted effect of over 45% in size; note: potency is the fitted concentration of half-maximal effect
Method in brief: as §5

Measured: Potency

Cc1c(C(=O)NN2CCCCC2)nn(-c2ccc(Cl)cc2Cl)c1-c1ccc(Cl)cc1
active: [1] 23.5 µM | [2] 23.5 µM | [3] 11.8 µM | [4] 20.9 µM | [5] 23.5 µM | [6] 23.5 µM | [7] 23.5 µM | [8] 14.8 µM | [9] 20.9 µM

CS(=O)(=O)OCCCCOS(C)(=O)=O
inactive: [1] | [2] | [10] | [5] | [6] | [8] | [11] | [12] | [13]
active: [9] 16.6 µM | [14] 3.72 µM

CCC1=C(C)CN(C(=O)NCCc2ccc(S(=O)(=O)NC(=O)NC3CCC(C)CC3)cc2)C1=O (centres undefined)
inactive: [1] | [15] | [10] | [4] | [5] | [6] | [8] | [11] | [16] | [17] | [12] | [13] | [14]

Cc1cc(=O)oc2cc(O)ccc12
inactive: [1] | [10] | [5] | [18] | [7] | [8] | [11] | [16] | [19] | [12]
active: [15] 0.0662 µM | [6] 4.69 µM | [9] 0.296 µM | [14] 6.62 µM

NNc1nncc2ccccc12
inactive: [1] | [2] | [5] | [7] | [8] | [11] | [16] | [17] | [12] | [13] | [14]
active: [9] 20.9 µM

O=c1c(O)c(-c2cc(O)c(O)c(O)c2)oc2cc(O)cc(O)c12
inactive: [1] | [15] | [5] | [18] | [8] | [11] | [12]
active: [4] 20.9 µM | [7] 23.5 µM | [9] 18.7 µM | [19] 18.7 µM | [14] 20.9 µM

NS(=O)(=O)c1cc(C(=O)O)c(NCc2ccco2)cc1Cl
inactive: [1] | [2] | [3] | [5] | [6] | [7] | [8] | [12] | [14]
active: [16] 0.209 µM

Clc1ccc2c(N3CCN(CCCN4CCN(c5ccnc6cc(Cl)ccc56)CC4)CC3)ccnc2c1
inactive: [1] | [2] | [10] | [4] | [5] | [6] | [7] | [11] | [17] | [12] | [14]

CC1(C)C(=O)N(CCN2CCC(C(=O)c3ccc(F)cc3)CC2)c2ccccc21
active: [1] 8.33 µM | [15] 2.09 µM | [10] 1.66 µM | [6] 13.2 µM | [18] 13.2 µM | [8] 10.5 µM | [11] 4.18 µM | [12] 7.43 µM | [13] 20.9 µM | [14] 16.6 µM

O=C(O)c1cccc(-c2noc(-c3ccccc3F)n2)c1
active: [10] 23.5 µM | [7] 16.6 µM | [9] 2.35 µM | [13] 20.9 µM
inactive: [1] | [2] | [3] | [5] | [11] | [17] | [12]

O=C(OC1C[C@H]2CC[C@@H](C1)[N+]21CCCC1)C(O)(c1ccccc1)c1ccccc1 (some centres undefined)
inactive: [1] | [15] | [3] | [5] | [6] | [18] | [7] | [8] | [16] | [19] | [17] | [13] | [14]

O=C1c2c(O)cc(O)cc2OC(c2ccc(O)c(O)c2)C1O (centres undefined)
inactive: [1] | [2] | [3] | [10] | [5] | [6] | [8] | [16] | [19] | [17] | [12]

N=C(N)c1ccc2cc(OC(=O)c3ccc(N=C(N)N)cc3)ccc2c1
inactive: [1] | [2] | [3] | [5] | [18] | [8] | [17] | [13] | [14]
active: [6] 9.35 µM | [7] 23.5 µM | [9] 0.935 µM
